In PubChem BioAssay (NCI):
Compounds without any hit were thinned out: in the full panel of roughly 83,000, 20% have a hit.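 Compound tested at a single concentration for 48 hours in 96-well plates; a percent growth value below 10 was scored as active.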 Activity calls are given as the source filed them.

What was measured:
Assay in all cases: NCI-60 one-dose screen, 48 h (100 = growth as untreated, 0 = no growth, -100 = all killed)
Settings in all cases: 10 µM unless noted
SR leukemia = test system: SR leukemia
RPMI-8226 leukemia = test system: RPMI-8226 leukemia
OVCAR-8 ovarian = test system: OVCAR-8 ovarian
OVCAR-5 ovarian = test system: OVCAR-5 ovarian
OVCAR-4 ovarian = test system: OVCAR-4 ovarian
SK-OV-3 ovarian = test system: SK-OV-3 ovarian
IGROV1 ovarian = test system: IGROV1 ovarian
OVCAR-3 ovarian = test system: OVCAR-3 ovarian
HS 578T breast = test system: HS 578T breast
NCI/ADR-RES ovarian = test system: NCI/ADR-RES ovarian
T-47D breast = test system: T-47D breast
MDA-MB-435 melanoma = test system: MDA-MB-435 melanoma
SW-620 colon = test system: SW-620 colon
HCC-2998 colon = test system: HCC-2998 colon
KM12 colon = test system: KM12 colon
BT-549 breast = test system: BT-549 breast
MCF7 breast = test system: MCF7 breast
HCT-116 colon = test system: HCT-116 colon

SMILES | growth (SR leukemia) | growth (RPMI-8226 leukemia) | growth (OVCAR-8 ovarian) | growth (OVCAR-5 ovarian) | growth (OVCAR-4 ovarian) | growth (SK-OV-3 ovarian) | growth (IGROV1 ovarian) | growth (OVCAR-3 ovarian) | growth (HS 578T breast) | growth (NCI/ADR-RES ovarian) | growth (T-47D breast) | growth (MDA-MB-435 melanoma) | growth (SW-620 colon) | growth (HCC-2998 colon) | growth (KM12 colon) | growth (BT-549 breast) | growth (MCF7 breast) | growth (HCT-116 colon)
COc1ccc(-c2cc(-c3nnc(SC/C(=N\O)c4ccccc4)n3-c3ccccc3)c3ccccc3n2)cc1 | 86.8% (inactive) | 97.9% (inactive) | 98.7% (inactive) | 119% (inactive) | 113% (inactive) | 79.4% (inactive) | 105% (inactive) | 107% (inactive) | 98.4% (inactive) | 104% (inactive) | 106% (inactive) | 108% (inactive) | 102% (inactive) | 103% (inactive) | 98.9% (inactive) |  |  | 
CC(C)C(=O)Nc1nc2c(s1)CCCc1ccn(S(=O)(=O)c3ccccc3)c1-2 | 84.3% (inactive) | 87.5% (inactive) | 101% (inactive) | 99.2% (inactive) | 104% (inactive) | 87.4% (inactive) | 107% (inactive) | 107% (inactive) | 101% (inactive) | 94.2% (inactive) |  | 106% (inactive) | 105% (inactive) | 106% (inactive) | 97.1% (inactive) | 89.8% (inactive) | 86.3% (inactive) | 78.9% (inactive)
COc1ccc(-c2nnc(SCC(=O)Nc3ccc(C(=O)/C=C/c4ccccc4)cc3)o2)cc1OC | 88.1% (inactive) | 70.5% (inactive) | 98.8% (inactive) | 106% (inactive) | 101% (inactive) | 109% (inactive) | 103% (inactive) | 105% (inactive) | 110% (inactive) | 93.5% (inactive) |  | 92.7% (inactive) | 103% (inactive) | 116% (inactive) | 99.6% (inactive) | 98.3% (inactive) | 56% (inactive) | 51.8% (inactive)
CC(C)CNCC(=O)Nc1ccc(Cc2ccc(NC(=O)CNCC(C)C)cc2)cc1 | 6.24% (active) | 32.8% (inactive) | 62.1% (inactive) | 72.8% (inactive) | 71.6% (inactive) | 84.1% (inactive) | 47.2% (inactive) | 74.5% (inactive) | 65.1% (inactive) | 78.2% (inactive) |  | 88.5% (inactive) | 77.5% (inactive) | 36.6% (inactive) | 67.7% (inactive) | 51.7% (inactive) | 43.8% (inactive) | 36.4% (inactive)
O=C1CCC(=O)N1C1CCCCC1 | 96.4% (inactive) | 109% (inactive) | 112% (inactive) | 109% (inactive) | 104% (inactive) | 103% (inactive) | 91.9% (inactive) | 102% (inactive) | 97.5% (inactive) | 102% (inactive) |  | 99.5% (inactive) | 105% (inactive) | 103% (inactive) | 101% (inactive) | 102% (inactive) | 96.2% (inactive) | 99% (inactive)
O=[N+]([O-])c1ccc(NS(=O)(=O)c2ccccc2)c2ccccc12 | 51.6% (inactive) | 11.7% (inactive) | 63.1% (inactive) | 84.4% (inactive) | 40.6% (inactive) | 34.7% (inactive) | 30.2% (inactive) | 25.5% (inactive) | 48% (inactive) | 51% (inactive) | 32% (inactive) | 36.8% (inactive) | 49.6% (inactive) | 36.7% (inactive) | 40.1% (inactive) |  | 42.3% (inactive) | 44.6% (inactive)
C[C@]12CC[C@@H]3c4ccc(O)c(N)c4CC[C@H]3[C@@H]1CC[C@@H]2O | 98.1% (inactive) | 85.5% (inactive) | 104% (inactive) | 117% (inactive) | 110% (inactive) | 128% (inactive) | 136% (inactive) | 100% (inactive) | 99.2% (inactive) | 105% (inactive) |  |  | 122% (inactive) |  | 103% (inactive) | 99.3% (inactive) | 116% (inactive) | 89.9% (inactive)
O=C(O)c1cccc(S(=O)(=O)c2ccccc2)c1 | 97.1% (inactive) | 103% (inactive) | 112% (inactive) | 99% (inactive) | 102% (inactive) | 116% (inactive) | 100% (inactive) | 107% (inactive) | 91.6% (inactive) | 104% (inactive) |  | 94.2% (inactive) | 98.5% (inactive) | 104% (inactive) | 97.4% (inactive) | 107% (inactive) | 90.4% (inactive) | 109% (inactive)
COc1ccc(Cl)cc1NC(=O)c1cc2c(n1C)-c1nc(NC(=O)C(C)C)sc1CC2 | 79.1% (inactive) | 82.7% (inactive) | 81.8% (inactive) | 108% (inactive) | 66% (inactive) | 82.9% (inactive) | 104% (inactive) | 111% (inactive) | 83.4% (inactive) | 90.5% (inactive) |  | 93.8% (inactive) | 90.5% (inactive) | 122% (inactive) | 92.7% (inactive) | 53% (inactive) | 84.5% (inactive) | 44.6% (inactive)
COc1cc2nc(C(=O)N3CCCCC3)cc(Nc3ccccc3)c2cc1OC | 81.7% (inactive) | 87.6% (inactive) | 98.3% (inactive) | 109% (inactive) | 100% (inactive) | 108% (inactive) | 98.3% (inactive) | 93.9% (inactive) | 95% (inactive) | 95.4% (inactive) | 91.2% (inactive) | 104% (inactive) | 107% (inactive) | 105% (inactive) | 99.3% (inactive) |  | 96.5% (inactive) | 99.9% (inactive)
c1ccc2c(c1)Oc1cccnc1-n1nccc1-2 | 94.2% (inactive) | 96.9% (inactive) | 99.6% (inactive) | 107% (inactive) | 110% (inactive) | 104% (inactive) | 104% (inactive) | 108% (inactive) | 90.1% (inactive) | 100% (inactive) | 105% (inactive) | 107% (inactive) | 102% (inactive) | 110% (inactive) | 100% (inactive) |  | 98.6% (inactive) | 104% (inactive)
COc1cc(C(=O)NNC(=O)c2ccccc2O)cc(OC)c1OC | 77.8% (inactive) | 86.8% (inactive) | 82.9% (inactive) | 103% (inactive) | 110% (inactive) | 87.8% (inactive) | 98.8% (inactive) | 109% (inactive) | 95.1% (inactive) | 94.5% (inactive) |  | 96.9% (inactive) | 103% (inactive) | 97.1% (inactive) | 103% (inactive) | 120% (inactive) | 92.2% (inactive) | 101% (inactive)
CCn1cc(/C=C2\Oc3cc(OCC#N)ccc3C2=O)c2cc(OC)ccc21 | 19.2% (inactive) | 15.1% (inactive) | 21% (inactive) | 62.1% (inactive) | 85.6% (inactive) | 43.3% (inactive) | 43.3% (inactive) | -6.84% (active) | 29.4% (inactive) | 11.2% (inactive) |  | -20.7% (active) | 28% (inactive) | 55.6% (inactive) | 23.6% (inactive) | 52.6% (inactive) | 20.6% (inactive) | 12.4% (inactive)
O=[N+]([O-])c1cccc2cc(S(=O)(=O)O)ccc12 | 103% (inactive) | 99% (inactive) | 98.9% (inactive) | 107% (inactive) | 114% (inactive) | 95.1% (inactive) | 104% (inactive) | 99.8% (inactive) | 107% (inactive) | 101% (inactive) | 98.9% (inactive) | 110% (inactive) | 99.9% (inactive) | 100% (inactive) | 108% (inactive) |  | 97.2% (inactive) | 97.6% (inactive)
O=C(CSc1nnc(-c2cc3c([nH]c4ccccc43)c(-c3cccc(O)c3)n2)n1-c1ccccc1)c1ccccc1 | 18.6% (inactive) | 43.4% (inactive) | 57.3% (inactive) | 104% (inactive) | 50.1% (inactive) | 92.8% (inactive) | 61.2% (inactive) | 40.6% (inactive) | 73.3% (inactive) | 64% (inactive) |  | -33.3% (active) | 50% (inactive) | 96% (inactive) | 60.1% (inactive) |  | 13.7% (inactive) | 29.7% (inactive)
COc1ccc(N)c(S)c1 | 103% (inactive) | 95.9% (inactive) | 90.6% (inactive) | 104% (inactive) | 96% (inactive) | 85% (inactive) | 94.9% (inactive) | 110% (inactive) | 102% (inactive) | 98.4% (inactive) | 89.5% (inactive) | 106% (inactive) | 93.6% (inactive) | 103% (inactive) | 105% (inactive) |  | 94.4% (inactive) | 92.5% (inactive)
CCOc1cccc(Nc2nc(N)nc3[nH]c4ccc(O)cc4c23)c1 | 65.7% (inactive) | 42.4% (inactive) | 77.6% (inactive) | 63.1% (inactive) | 66.3% (inactive) | 55.9% (inactive) | 16.7% (inactive) | 58.5% (inactive) | 58.5% (inactive) | 80.4% (inactive) |  | 84.2% (inactive) | 76.1% (inactive) | 89.8% (inactive) | 87.6% (inactive) | 68.8% (inactive) | 43.1% (inactive) | 72.9% (inactive)
